In ChEMBL document CHEMBL3988442, “University of Dundee, Small-Polar-MMV Screening Library” (2021):
Among all 48,000 compounds or so, about 13,000 (27%) showed an effect of 50% or more. The list shows a part of the results.

Test system: Wolbachia pipientis
Assay: Anti-Wolbachia Cell-Based Screen
Type: functional
Design: scale not given: in the data most compounds retested in dose-response had high values
Details: 5 µM

SMILES | Percent Effect [%]
O=C(Nc1ccc(I)cc1C(=O)NCCN1CCOCC1)c1ccco1 | 13.86
COc1ccsc1C(=O)NC1CCN(c2ccc(C#N)cc2)CC1 | -30.88
Cc1nc(CN(Cc2ccc3c(c2)OCCO3)C2CCCC2)no1 | 158.9
CCc1ccc(C(C)NCc2nccn2Cc2ccccc2)o1 (stereo not given) | -9.423
Cc1csc(CN2CC[C@H]3O[C@H](C(=O)Nc4cccnc4)CC[C@H]32)n1.O=C(O)C(F)(F)F.O=C(O)C(F)(F)F | 273.2
Cc1cccc(OC(C)C(=O)NCC2(N(C)C)CCCC2)c1 (stereo not given) | 4.772
COc1cc(CN2CCC(O)(c3ccc(C)cn3)CC2)cc(Cl)c1OC | -12.14
CCN1C(=O)C(c2ccccc2)CC12CCN(CCO)CC2.O=C(O)C(F)(F)F (stereo not given) | -6.556
Cc1ccc(CN2CCC[C@]3(C(=O)O)CN(CC4CC4)C[C@@H]3C2)s1.O=C(O)C(F)(F)F.O=C(O)C(F)(F)F | 98.43
Cc1[nH]ccc1C(=O)NCC1CC(=O)N(CCc2ccccc2)C1 (stereo not given) | 5.345
COc1ccc(C(C)N2CCC(C(=O)N(C)C)CC2)cc1Cl (stereo not given) | 13.21
CC(c1ccncc1)N(C)C(=O)NCCOc1ccc(C#N)cc1 (stereo not given) | 100.4
CCCN(Cc1nc2ccccc2[nH]1)Cc1ccccc1OC | -7.618
CNC(=O)[C@@H]1C[C@@H](NC(=O)CCCc2cccs2)CN1C1CCOCC1 | -14.74
Cc1n[nH]c(C)c1CCC(=O)NCC1CCCN(C2CCCC2)C1 (stereo not given) | 80.33
Cc1nc(SC2CCN(c3sccc3C#N)C2=O)oc1C (stereo not given) | 85.81
c1ccc(NCc2ccsc2)c(Cn2cncn2)c1 | 3.372
CC(C)[C@@H]1CN(C(=O)C2(c3ccccc3)CC2)C[C@H]1C(=O)O | 6.034
COC(=O)NCC(=O)NC(c1ccc(Cl)cc1)C(F)(F)F (stereo not given) | -6.665
COCCN(C)C(=O)c1ccc(OC)cc1O | -1.632
CNC(=O)[C@@H]1C[C@H](n2cc(-c3ccc(CN4CC=CC4)cc3)nn2)CN1 | 109.2
Cc1cc(C)c2c(c1)C(NC(=O)CSCC(N)=O)CCO2 (stereo not given) | -11.46
O=C(COc1ccccc1F)N1CCCCC1c1ccn2ccnc2n1 (stereo not given) | 107.9
CC(C)Nc1ncc(CN2C[C@@H](CN3CCC(O)CC3)[C@@H](CO)C2)cn1 | -6.538
CCC(C)(C)NC(=O)C1CC(=O)N(CC2CC2)C1 (stereo not given) | 3.552
